These results are taken from PubChem BioAssay (Tox21).

Molecules are shown by their SMILES. Records with an inconclusive call do not appear. A call without a number means that no potency is given here. Calls of active or inactive are those of the source. The call rests on the fitted dose curve.

The assay in a line: cAMP Responsive Elements (CRE) small molecule agonists, cell-based qHTS assay (AID 1963590). The conditions noted are these: CRE-bla HEK293T, beta-lactamase FRET ratio, 3 h; series mostly up to 92.4 µM. From the text:
U.S. Tox21 Program National Center for Advancing Translational Sciences [NCATS] Division of Preclinical Innovation [DPI] U.S. Environmental Protection Agency [EPA] National Institutes of Environmental Health Sciences [NIEHS] National Toxicology Program [NTP] U.S. Food and Drug Administration [FDA] Tox21 Assay Overview: CREB (cyclic-AMP Responsive Element Binding Protein) is a cellular transcription factor. It binds to certain DNA sequences called cAMP Responsive Elements (CRE) and regulates the transcription of the genes. […] This cell line can be used to find agonists/antagonists of the cyclic AMP signaling pathway. The activation of the report gene under culture conditions can be detected by fluorescence intensity. This cell line has been used to screen the Tox21 10K compound library to identify agonists that induce oxidative stress.
Tox21 Assay Protocol Summary: CRE-bla Hek 293T cells were suspended in assay medium (DMEM containing 10% dialyzed FBS, 0.1 mM NEAA, 1 mM sodium pyruvate and 25 mM HEPES) and dispensed at 2,000 cells/5 uL /well into 1536-well black wall/clear bottom plates using a Multidrop Combi (ThermoFisher Scientific, Waltham, MA) dispenser. After the assay plates were incubated at 37 C/5% CO2 for 18 hrs, 23 nL of compounds dissolved in DMSO, positive controls or DMSO only was transferred to the assay plate by a pintool workstation (Kalypsys, San Diego, CA). After the plates were incubated at 37 C/5% CO2 for 3 hrs, 1 uL of LiveBLAzer B/G FRET substrate (Invitrogen, Carlsbad, CA) was added to each well using Bioraptr Flying Reagent Dispenser (FRD, Aurora Discovery, San Diego, CA). The plates were incubated at room temperature for 2 h.
A general note: qHTS replaces the single test concentration by a dilution series.
For the compound `Nc1ccc(-c2ccc(N)cc2)cc1`, the Potency result is “inactive”. Consider `N#CC1(N=NC2(C#N)CCCCC2)CCCCC1`, for which the Potency entry was “inactive”. As to `c1ccc(NNc2ccccc2)cc1`, the Potency result was “inactive”. On to `c1ccc2c(c1)Oc1ccccc1O2`, for which the Potency entry is “inactive”. The entry for `CCCCCCCCCCCCOS(=O)(=O)O` is “inactive”; for `N#CCc1ccccc1` it is “inactive”. Consider `CS(=O)(=O)Cl`, for which the Potency entry is “inactive”. With `Cl/C=C\CCl`, the Potency entry was “inactive”. `O=C(Cc1ccccc1)c1ccccc1`: the Potency result is “inactive”. The entry for `Nc1c(Cl)cc([N+](=O)[O-])cc1Cl` is “inactive”; for `CC(C)(C)C(=O)Cl` it is “inactive”.

In the case of `C(=NC1CCCCC1)=NC1CCCCC1`, the Potency entry was “inactive”.

Regarding `CCC(Cl)[N+](=O)[O-]` (stereo not given), the Potency result was “inactive”. The entry for `C[C@H]1C(=O)O[C@@H]2CCN3CC=C(COC(=O)[C@](C)(O)[C@]1(C)O)[C@H]23` is “inactive”.

Take `BrCCBr`: the Potency result is “inactive”. Next, `CC(C)(C)C(=O)CCl`: “inactive”; `C=CC#N`: “inactive”.

On to `CCOC(=O)N(C)N=O`, for which the Potency result was “inactive”.

With `COP(=S)(OC)Oc1ccc(SC)c(C)c1`, the Potency result was “inactive”. The entry for `CCN(CC)Cc1nccn1-c1ccc([N+](=O)[O-])cc1C(=O)c1ccccc1Cl` is “inactive”.

Take `c1ccc(-c2cccc(-c3ccccc3)c2)cc1`: the Potency entry is “inactive”. The entry for `Oc1ccc(Cl)cc1Cl` is “inactive”; for `COC[C@@H](NC(C)=O)C(=O)NCc1ccccc1` it is “inactive”; for `CCC(=O)c1ccccc1` it is “inactive”. Next, `CCOc1nc(F)cc2nc(S(=O)(=O)Nc3c(Cl)cccc3Cl)nn12`: “inactive”; `[O-][Cl+2]([O-])O`: “inactive”; `CCOC(=O)CC(SP(=O)(OC)OC)C(=O)OCC` (stereo not given): “inactive”. On to `COc1cc2c(cc1OC)[C@@]13CCN4CC5=CCO[C@H]6CC(=O)N2[C@H]1[C@H]6[C@H]5C[C@H]43`, for which the Potency entry is “inactive”.

Consider `C=CCCC#N`, for which the Potency result is “inactive”. Regarding `O=C(CCl)c1ccc(Cl)cc1Cl`, the Potency entry was “inactive”. Next, `CCc1cc(C)cc(CC)c1-c1c(OC(=O)C(C)(C)C)n2n(c1=O)CCOCC2`: “inactive”; `CC(C)(C1CCC(O)CC1)C1CCC(O)CC1` (stereo not given): “inactive”. Next, `Cl/C=C\C[N+]12CN3CN(CN(C3)C1)C2`: “inactive”; `O=C(O)C1C(C(=O)O)C2(Cl)C(Cl)=C(Cl)C1(Cl)C2(Cl)Cl` (stereo not given): “inactive”.

As to `Cc1cccc(N)c1`, the Potency entry is “inactive”.

With `CCCCC(CC)COC(=O)c1ccc(C(=O)OCC(CC)CCCC)c(C(=O)OCC(CC)CCCC)c1` (stereo not given), the Potency result was “inactive”. `CSc1nc(NC(C)C)nc(NC(C)C)n1`: the Potency result was “inactive”. In the case of `Nc1ncc([N+](=O)[O-])s1`, the Potency entry was “inactive”. Next, `COc1cc(OC)nc(Oc2cccc(Oc3nc(OC)cc(OC)n3)c2C(=O)O)n1`: “inactive”; `CCCCN(CC)C(=O)SCCC`: “inactive”.
